Assay results reported in PubChem BioAssay.
Potency and affinity values are given separately. Calls of active or inactive are those of the source.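 How the source made its calls, unless noted: active means a fitted half-maximal concentration no higher than twice the top valid tested dose, with signal falling as cells die; inconclusive means flat curve between -70% and -30%, or poor fit; inactive means the rest, including signal rising instead of falling.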

What was measured:
[1] = C. neoformans lysis by adenylate kinase leakage – AK release luminescence, cherry-picks, dose response (AID 687000;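 active means fitted dose curve reaches 40% lysis signal rise at or below the highest valid concentration tested for that sample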;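 further: luminescent detection of adenylate kinase leaking from lysed yeast; 0% = median neutral control signal and 100% = double that signal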)
[2] = viability loss in HepG2 hepatoma cells – cell-based, cherry-picks, set 2, cytotoxicity control, dose response (AID 687002;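 active means a dose-response fit showing signal loss, with half-maximal concentration no higher than twice the top tested dose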)
[3] = viability loss in HeLa cells – cell-based, ATP luminescence, cherry-pick samples, cytotoxicity control, dose response (AID 687004);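 further: 0% = neutral control median and -100% = staurosporine 10 µM control median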

Measured: activity change, negative = cytotoxicity

Cc1ccc(S(=O)(=O)N[C@H]2CC[C@H](CC(=O)NCc3ccccc3F)O[C@H]2CO)cc1
inactive: all assays above

Cc1ccc(C)c(NC(=O)C2(C)CCN2C(=O)C(C)C)c1 (centres undefined)
inactive: all assays above

Cc1ccc(NC(=O)C2(N3CCC3=O)CCCCC2)cc1
inactive: all assays above

O=C(CSc1ncnc2c1cnn2-c1ccc(F)cc1)NCc1ccc2c(c1)OCO2
inactive: all assays above

O=C(c1c(Cl)cccc1Cl)N1CCN(c2ccccn2)CC1
inactive: all assays above

O=C(c1ccco1)N1N=C(c2cccs2)CC1c1cc([N+](=O)[O-])ccc1O (centres undefined)
inactive: all assays above

Fc1ccc(CNC(=S)NCc2cccc(Cl)c2)cc1
inactive: all assays above

N#C[C@H]1[C@@H](c2ccccc2)[C@@H](CO)N1C(=O)Cc1ccccc1
inactive: all assays above

C[C@@H]1CN([C@H](C)CO)C(=O)CCCn2nncc2CO[C@H]1CN(C)Cc1cccc(C(F)(F)F)c1
inactive: all assays above

COc1cccc(S(=O)(=O)Nc2ccc3c(c2)[C@H]2C[C@@H](CC(=O)NC4CCCCC4)O[C@@H](CO)[C@H]2O3)c1
inactive: all assays above

COc1ccccc1NC(=O)c1cn(C)c(=O)c2cc(OC)c(OC)cc12
inactive: all assays above

CCC(C)N(C(=O)CSc1ncnc2c1cnn2-c1ccccc1)C1CCS(=O)(=O)C1 (centres undefined)
inactive: all assays above

O=C(NC(=S)NCC1COc2ccccc2O1)c1ccccc1 (centres undefined)
inactive: all assays above

C[C@H]1CN([C@@H](C)CO)C(=O)c2cc(C#CCN(C)C)cnc2O[C@@H]1CN(C)C(=O)Nc1cccc(F)c1
inactive: all assays above

Cc1ccc(OCC(=O)NC(C)c2ccccc2)cc1C (centres undefined)
inactive: all assays above

CCOc1ccc(C(=O)NC(=S)Nc2ccccc2N2CCCCC2)cc1[N+](=O)[O-]
inactive: all assays above

CN1c2ccc(Br)cc2[C@@H]2[C@@H](CCN2C(=O)Cc2cccnc2)[C@@H]1CO
inactive: all assays above

CCC(C)(C(=O)Nc1ccccc1C)N(C(=O)CNC(C)=O)c1ccccc1C (centres undefined)
inactive: all assays above

O=C(COc1ccc2c(c1)CCC2)NCc1ccc(Cl)cc1
inactive: all assays above

COc1cccc(CNC(=O)COc2ccc(C(=O)c3ccccc3)cc2)c1
inactive: all assays above

CCC(=O)N1CCC1(C)C(=O)Nc1ccc(C)c(C)c1 (centres undefined)
inactive: all assays above

Cc1ccc(C(=O)NC(=S)Nc2cccc(NC(=O)c3ccccc3)c2)cc1[N+](=O)[O-]
inactive: all assays above

Cc1noc(C)c1NC(=O)N(C)C[C@H]1Oc2ccc(N(C)C)cc2C(=O)N([C@H](C)CO)C[C@@H]1C
inactive: all assays above

COc1ccc(CN(C)C[C@@H]2OCCCC[C@@H](C)Oc3ccc(NC(=O)c4ccccc4)cc3C(=O)N([C@H](C)CO)C[C@@H]2C)cc1
inactive: all assays above

CN1c2ccc(-c3ccc(F)cc3)cc2[C@H]2[C@H](CCN2S(=O)(=O)c2cccc(F)c2)[C@H]1CO
inactive: [1] | [2] | [3] 7.29% [at 6 µM]

O=C(CN1CCOCC1)N[C@@H]1CC[C@@H](CCNC(=O)C2CCC2)O[C@@H]1CO
inactive: all assays above

C[C@@H]1CCCCO[C@H](CN(C)Cc2ccccc2)[C@H](C)CN([C@@H](C)CO)C(=O)c2cc(NS(=O)(=O)c3cccs3)ccc2O1
inactive: all assays above

COc1ccc(NC(=O)N(C)C[C@H]2OCCCC[C@@H](C)Oc3ccc(NC(=O)c4ccccc4)cc3C(=O)N([C@H](C)CO)C[C@H]2C)cc1
inactive: all assays above

CC(NC(=O)COc1ccccc1Cl)c1ccccc1 (centres undefined)
inactive: all assays above

COCCNC(=O)C[C@H]1C=C[C@H](NS(=O)(=O)c2ccc(C)cc2)[C@@H](CO)O1
inactive: all assays above

CCCC(=O)Nc1ccc2c(c1)OC[C@H](C)N(Cc1ccccn1)C[C@H](C)[C@H](OC)CN(C)C2=O
inactive: all assays above

COc1ccc(NC(=O)CSc2ncnc3c2cnn3Cc2ccccc2)cc1
inactive: all assays above

CNC[C@H]1Oc2ncc(C#CCC(C)C)cc2C(=O)N([C@H](C)CO)C[C@H]1C
inactive: all assays above

CN1c2ccc(-c3ccc(F)cc3)cc2[C@@H]2[C@@H](CCN2C(=O)C2CCOCC2)[C@@H]1CO
inactive: all assays above

COCC#Cc1cnc2c(c1)C(=O)N([C@@H](C)CO)C[C@H](C)[C@H](CN(C)C(=O)Nc1ccc(OC)cc1)O2
inactive: all assays above

CC(C)Oc1cccc(C(=O)NC(=S)Nc2ccccc2N2CCOCC2)c1
inactive: all assays above

COc1ccc(N2CCN(C(=O)CSc3ncnc4c3cnn4-c3ccccc3C)CC2)cc1
inactive: all assays above

O=C(CSc1ncnc2c1cnn2-c1ccc(F)cc1)NCC1CCCO1 (centres undefined)
inactive: all assays above

O=C(c1cccnc1)N1C[C@H]2[C@@H](c3ccccc31)[C@@H](CO)N2C(=O)Nc1ccc(F)cc1
inactive: all assays above

O=C(COc1ccccc1)NCc1ccccc1
inactive: all assays above

O=C(CCCNC(=O)c1ccc(Cl)cc1)Nc1nccs1
inactive: all assays above

C[C@H](CO)N1C[C@H](C)[C@H](CN(C)C(=O)NC2CCCCC2)OCCCC[C@H](C)Oc2ccc(NS(=O)(=O)c3cn(C)cn3)cc2C1=O
inactive: all assays above

N#Cc1ccc(C23CC4(C2)[C@H](CN(Cc2ccc(C(F)(F)F)cc2)[C@@H]4c2ccccc2)C3c2ccccc2)cc1 (some centres undefined)
inactive: all assays above

CC(=O)c1ccc(N2CCN(C(=O)Cc3cccs3)CC2)cc1
inactive: all assays above

Cc1cc(OCC(=O)N(C)Cc2ccccc2)cc(C)c1Cl
inactive: all assays above

O=C(CN(c1ccccc1)S(=O)(=O)c1ccc(F)cc1)N1CCCCCC1
inactive: all assays above

Cc1ccc(/C=C2\SC(=S)N(NS(=O)(=O)c3ccc(C)cc3)C2=O)cc1
inactive: all assays above

Cc1ccc(-n2ncc3c(SCC(=O)NNC(=O)C(C)C)ncnc32)cc1
inactive: all assays above

O=C(CCN1CCCCC1)NCC[C@@H]1CC[C@H](NC(=O)c2ccc(F)cc2)[C@@H](CO)O1
inactive: all assays above

CC(C)NC(=O)N(C)C[C@H]1Oc2c(NS(=O)(=O)c3ccc(Cl)cc3)cccc2C(=O)N([C@@H](C)CO)C[C@@H]1C
inactive: all assays above

COc1cc(C(=O)NC(=S)Nc2ccccc2N2CCOCC2)cc(OC)c1OC
inactive: all assays above

CNC[C@H]1Oc2cc(Br)ccc2S(=O)(=O)N([C@H](C)CO)C[C@H]1C
inactive: all assays above

Cc1ccc(CSc2ncnc3c2cnn3-c2ccccc2)cc1
inactive: all assays above

CC(C)c1ccc(OCC(=O)NC(C)c2ccccc2)cc1 (centres undefined)
inactive: all assays above

CCNC(=O)CN(c1ccccc1)S(=O)(=O)c1ccc(Cl)cc1
inactive: all assays above

Cc1ccc(NC(=S)NCc2ccc(Cl)cc2)c(OC(F)F)c1
inactive: all assays above

Cc1cccc(C)c1NC(=O)C1(C)CCC(=O)N1CCCn1ccnc1 (centres undefined)
inactive: all assays above

CCOC(=O)CNC(=O)CSc1ncnc2c1cnn2-c1ccc(C)cc1
inactive: all assays above
